Results taken from PMC7862700, “An all-to-all approach to the identification of sequence-specific readers for epigenetic DNA modifications on cytosine”.

Experiments:
Assay in all cases: DAPPL (digital affinity profiling via proximity ligation, sequencing); 10 mM Tris-HCl pH 7.5, 50 mM NaCl, 1 mM DTT, 4% glycerol, room temperature, 30 min; GST-TFs on glutathione beads, 16-mer random dsDNA library, 0.1% formaldehyde crosslink after washing; high values mean tight binding
[1] = biological target: T1, FEV (Homo sapiens, UniProt Q99581 1-238); conditions: protein: recombinant; tags: N-terminal GST; dsDNA, one strand shown
T1 sequence: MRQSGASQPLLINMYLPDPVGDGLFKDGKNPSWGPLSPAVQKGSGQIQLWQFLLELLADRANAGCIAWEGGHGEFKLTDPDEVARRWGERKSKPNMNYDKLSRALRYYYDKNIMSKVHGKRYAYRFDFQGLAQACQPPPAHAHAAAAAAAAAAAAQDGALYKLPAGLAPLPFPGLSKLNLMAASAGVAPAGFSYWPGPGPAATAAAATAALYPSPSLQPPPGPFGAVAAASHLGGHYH
How it was run: (§1)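 Beads coated with glutathione captured GST-fused human transcription factors that had been expressed in yeast, and the factors were then given DNA barcodes and pooled with a tag-only sample. The pools were incubated with 200 nmole of a random double-stranded 16-mer DNA library in Tris/NaCl/DTT/glycerol buffer for 30 min at room temperature, washed, crosslinked with 0.1% formaldehyde and proximity-ligated with BsaI/T4 ligase at 37 °C for 1 h. PCR amplification and Illumina NextSeq500 sequencing came last. Binding signal is each hexamer's read frequency for a factor divided by its frequency for the tag-only sample.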

[2] = biological target: ETV5 (Homo sapiens, UniProt P41161 1-510); conditions: protein: recombinant; tags: N-terminal GST; dsDNA, one strand shown
How it was run: as §1

[3] = biological target: HSF1 (Homo sapiens, UniProt Q00613 1-529); conditions: protein: recombinant; tags: N-terminal GST; chain copies: 3; dsDNA, one strand shown
How it was run: as §1

[4] = biological target: T2, SPIC (Homo sapiens, UniProt Q8N5J4 1-248); conditions: protein: recombinant; tags: N-terminal GST; dsDNA, one strand shown
T2 sequence: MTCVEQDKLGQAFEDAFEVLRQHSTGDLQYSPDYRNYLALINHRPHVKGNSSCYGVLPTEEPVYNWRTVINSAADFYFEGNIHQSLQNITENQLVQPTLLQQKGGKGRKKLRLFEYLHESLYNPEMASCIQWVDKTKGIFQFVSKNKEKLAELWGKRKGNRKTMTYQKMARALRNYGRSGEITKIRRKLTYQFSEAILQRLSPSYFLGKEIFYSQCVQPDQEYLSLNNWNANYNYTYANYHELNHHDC
How it was run: as §1

[5] = biological target: ELF4 (Homo sapiens, UniProt Q99607 1-663); conditions: protein: recombinant; tags: N-terminal GST; dsDNA, one strand shown
How it was run: as §1

[6] = biological target: T3, ELK4 (Homo sapiens, UniProt P28324-2 1-405); conditions: protein: recombinant; tags: N-terminal GST; dsDNA, one strand shown
T3 sequence: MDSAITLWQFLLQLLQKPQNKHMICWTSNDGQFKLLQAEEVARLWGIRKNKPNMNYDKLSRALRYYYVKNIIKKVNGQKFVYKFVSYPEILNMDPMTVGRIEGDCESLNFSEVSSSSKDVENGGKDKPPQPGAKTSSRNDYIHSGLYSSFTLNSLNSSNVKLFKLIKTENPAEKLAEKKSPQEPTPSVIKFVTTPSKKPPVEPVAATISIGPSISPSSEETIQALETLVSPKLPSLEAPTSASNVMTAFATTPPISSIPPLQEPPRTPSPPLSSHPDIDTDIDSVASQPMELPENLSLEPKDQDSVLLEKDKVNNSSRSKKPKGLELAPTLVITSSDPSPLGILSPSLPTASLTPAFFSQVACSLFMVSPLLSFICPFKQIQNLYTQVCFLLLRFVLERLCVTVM
How it was run: as §1

[7] = biological target: T4, ETV2 (Homo sapiens, UniProt O00321 1-342); conditions: protein: recombinant; tags: N-terminal GST; dsDNA, one strand shown
T4 sequence: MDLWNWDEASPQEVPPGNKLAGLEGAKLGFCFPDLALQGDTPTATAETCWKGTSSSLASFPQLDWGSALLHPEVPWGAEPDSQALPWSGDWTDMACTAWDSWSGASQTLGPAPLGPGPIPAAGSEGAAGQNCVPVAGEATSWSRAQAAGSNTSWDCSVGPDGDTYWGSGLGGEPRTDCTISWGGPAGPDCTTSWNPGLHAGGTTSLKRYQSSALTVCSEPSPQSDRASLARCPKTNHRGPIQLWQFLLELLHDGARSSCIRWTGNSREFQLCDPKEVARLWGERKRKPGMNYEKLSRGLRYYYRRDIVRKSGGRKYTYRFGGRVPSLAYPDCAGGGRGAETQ
How it was run: as §1

[8] = biological target: T5, ELF3 (Homo sapiens, UniProt P78545 1-371); conditions: protein: recombinant; tags: N-terminal GST; dsDNA, one strand shown
T5 sequence: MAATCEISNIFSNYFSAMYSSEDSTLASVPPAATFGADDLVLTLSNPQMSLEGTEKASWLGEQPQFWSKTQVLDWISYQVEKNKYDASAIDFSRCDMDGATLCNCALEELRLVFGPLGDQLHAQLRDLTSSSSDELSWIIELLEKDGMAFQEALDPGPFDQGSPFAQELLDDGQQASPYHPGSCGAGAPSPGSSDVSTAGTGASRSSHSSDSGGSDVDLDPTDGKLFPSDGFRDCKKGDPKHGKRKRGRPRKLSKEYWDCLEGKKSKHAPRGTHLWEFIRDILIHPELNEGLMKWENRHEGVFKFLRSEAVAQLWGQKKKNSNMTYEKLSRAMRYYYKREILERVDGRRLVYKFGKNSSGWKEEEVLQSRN
How it was run: as §1

[9] = biological target: CRX (Homo sapiens, UniProt O43186 1-299); conditions: protein: recombinant; tags: N-terminal GST; dsDNA, one strand shown
How it was run: as §1

[10] = biological target: ETV1 (Homo sapiens, UniProt P50549 1-477); conditions: protein: recombinant; tags: N-terminal GST; dsDNA, one strand shown
How it was run: as §1

[11] = biological target: T6, ERF (Homo sapiens, UniProt P50548 1-548); conditions: protein: recombinant; tags: N-terminal GST; dsDNA, one strand shown
T6 sequence: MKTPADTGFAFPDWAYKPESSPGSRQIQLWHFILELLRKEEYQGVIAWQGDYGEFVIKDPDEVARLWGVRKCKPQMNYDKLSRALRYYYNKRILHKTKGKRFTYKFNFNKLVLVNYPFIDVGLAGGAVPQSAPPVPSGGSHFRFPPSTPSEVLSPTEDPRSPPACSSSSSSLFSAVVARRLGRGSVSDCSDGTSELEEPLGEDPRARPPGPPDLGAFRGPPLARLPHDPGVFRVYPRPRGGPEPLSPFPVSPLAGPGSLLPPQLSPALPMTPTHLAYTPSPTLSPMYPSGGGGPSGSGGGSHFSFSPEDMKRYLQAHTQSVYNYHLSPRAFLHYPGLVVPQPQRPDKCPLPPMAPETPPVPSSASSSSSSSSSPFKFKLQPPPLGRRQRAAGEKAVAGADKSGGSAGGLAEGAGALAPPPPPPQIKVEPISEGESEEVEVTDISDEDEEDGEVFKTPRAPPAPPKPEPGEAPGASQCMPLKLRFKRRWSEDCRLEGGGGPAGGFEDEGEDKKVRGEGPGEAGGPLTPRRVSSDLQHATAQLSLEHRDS
How it was run: as §1

[12] = biological target: T7, ETV3L (Homo sapiens, UniProt Q6ZN32 1-361); conditions: protein: recombinant; tags: N-terminal GST; dsDNA, one strand shown
T7 sequence: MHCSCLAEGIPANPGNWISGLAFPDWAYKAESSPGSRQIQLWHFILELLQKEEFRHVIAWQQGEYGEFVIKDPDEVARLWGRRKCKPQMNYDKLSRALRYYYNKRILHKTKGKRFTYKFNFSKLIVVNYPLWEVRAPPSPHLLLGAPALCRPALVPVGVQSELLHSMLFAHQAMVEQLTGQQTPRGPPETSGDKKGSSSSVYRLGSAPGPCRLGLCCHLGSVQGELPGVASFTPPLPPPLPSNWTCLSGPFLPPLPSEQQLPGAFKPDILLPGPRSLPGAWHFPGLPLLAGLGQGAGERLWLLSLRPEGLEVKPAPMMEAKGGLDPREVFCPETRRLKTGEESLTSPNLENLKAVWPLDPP
How it was run: as §1

[13] = biological target: T8, ETS2 (Homo sapiens, UniProt P15036 1-469); conditions: protein: recombinant; tags: N-terminal GST; dsDNA, one strand shown
T8 sequence: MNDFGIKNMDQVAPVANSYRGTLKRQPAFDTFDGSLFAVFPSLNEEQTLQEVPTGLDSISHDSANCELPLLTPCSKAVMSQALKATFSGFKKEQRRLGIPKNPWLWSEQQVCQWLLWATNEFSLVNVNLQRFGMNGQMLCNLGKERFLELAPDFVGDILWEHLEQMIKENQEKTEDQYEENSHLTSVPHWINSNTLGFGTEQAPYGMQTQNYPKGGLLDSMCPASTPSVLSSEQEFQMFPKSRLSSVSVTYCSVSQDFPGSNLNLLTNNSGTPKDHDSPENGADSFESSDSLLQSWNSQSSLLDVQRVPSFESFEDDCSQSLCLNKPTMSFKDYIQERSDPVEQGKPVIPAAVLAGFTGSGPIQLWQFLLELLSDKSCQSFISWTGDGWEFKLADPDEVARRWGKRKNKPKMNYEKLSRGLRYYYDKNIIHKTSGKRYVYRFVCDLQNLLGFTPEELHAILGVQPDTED
How it was run: as §1

[14] = biological target: T9, SPDEF (Homo sapiens, UniProt O95238 1-335); conditions: protein: recombinant; tags: N-terminal GST; dsDNA, one strand shown
T9 sequence: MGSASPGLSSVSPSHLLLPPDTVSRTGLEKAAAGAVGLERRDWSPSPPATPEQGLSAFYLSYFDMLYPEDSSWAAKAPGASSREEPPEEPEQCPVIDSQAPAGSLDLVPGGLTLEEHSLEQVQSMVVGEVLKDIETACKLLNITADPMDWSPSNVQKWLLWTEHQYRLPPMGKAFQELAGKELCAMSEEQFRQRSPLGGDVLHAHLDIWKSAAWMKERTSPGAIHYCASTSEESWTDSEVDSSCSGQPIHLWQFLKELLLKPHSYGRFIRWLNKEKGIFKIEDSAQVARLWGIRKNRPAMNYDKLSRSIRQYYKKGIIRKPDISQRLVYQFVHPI
How it was run: as §1

[15] = biological target: T10, ETV7 (Homo sapiens, UniProt Q9Y603 1-341); conditions: protein: recombinant; tags: N-terminal GST; dsDNA, one strand shown
T10 sequence: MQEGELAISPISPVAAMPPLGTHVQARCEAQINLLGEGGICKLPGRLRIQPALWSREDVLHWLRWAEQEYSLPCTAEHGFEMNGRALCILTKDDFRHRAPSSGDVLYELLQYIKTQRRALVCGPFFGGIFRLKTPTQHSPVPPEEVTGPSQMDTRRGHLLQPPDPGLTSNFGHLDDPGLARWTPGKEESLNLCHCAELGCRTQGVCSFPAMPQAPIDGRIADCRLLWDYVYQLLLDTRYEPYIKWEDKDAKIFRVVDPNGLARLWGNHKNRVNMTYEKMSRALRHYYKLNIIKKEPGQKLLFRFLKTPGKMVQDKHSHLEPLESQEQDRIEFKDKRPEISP
How it was run: as §1

[16] = biological target: T11, ELF5 (Homo sapiens, UniProt Q9UKW6-2 1-255); conditions: protein: recombinant; tags: N-terminal GST; dsDNA, one strand shown
T11 sequence: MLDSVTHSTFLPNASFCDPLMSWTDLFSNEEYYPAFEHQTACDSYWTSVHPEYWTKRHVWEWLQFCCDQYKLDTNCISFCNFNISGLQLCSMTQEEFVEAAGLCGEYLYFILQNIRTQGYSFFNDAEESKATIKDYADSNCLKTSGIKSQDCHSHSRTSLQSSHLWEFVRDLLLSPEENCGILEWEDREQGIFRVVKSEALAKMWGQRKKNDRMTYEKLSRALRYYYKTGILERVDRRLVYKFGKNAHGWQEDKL
How it was run: as §1

[17] = biological target: T12, ETV3 (Homo sapiens, UniProt P41162-2 1-143); conditions: protein: recombinant; tags: N-terminal GST; dsDNA, one strand shown
T12 sequence: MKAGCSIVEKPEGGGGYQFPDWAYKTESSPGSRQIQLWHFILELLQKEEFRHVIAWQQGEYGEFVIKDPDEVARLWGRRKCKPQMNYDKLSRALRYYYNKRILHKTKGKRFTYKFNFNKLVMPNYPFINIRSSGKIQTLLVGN
How it was run: as §1

[18] = biological target: ETV6 (Homo sapiens, UniProt P41212 1-452); conditions: protein: recombinant; tags: N-terminal GST; dsDNA, one strand shown
How it was run: as §1

Chain of ETV5 (P41161 whole entry): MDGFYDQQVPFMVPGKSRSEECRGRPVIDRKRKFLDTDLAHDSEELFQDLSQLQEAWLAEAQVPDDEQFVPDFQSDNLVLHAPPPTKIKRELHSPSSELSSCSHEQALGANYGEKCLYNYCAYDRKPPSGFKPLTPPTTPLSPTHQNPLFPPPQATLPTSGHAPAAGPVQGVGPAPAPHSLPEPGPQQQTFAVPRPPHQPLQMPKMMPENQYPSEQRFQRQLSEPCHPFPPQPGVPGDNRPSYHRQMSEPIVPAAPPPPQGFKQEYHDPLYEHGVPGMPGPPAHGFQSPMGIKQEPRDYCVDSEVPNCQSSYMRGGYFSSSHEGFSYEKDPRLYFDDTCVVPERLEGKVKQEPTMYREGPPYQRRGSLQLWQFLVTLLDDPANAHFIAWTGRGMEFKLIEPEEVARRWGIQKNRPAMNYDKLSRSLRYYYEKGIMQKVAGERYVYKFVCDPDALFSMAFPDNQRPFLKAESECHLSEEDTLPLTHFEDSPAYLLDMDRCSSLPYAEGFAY
Chain of CRX (O43186 whole entry): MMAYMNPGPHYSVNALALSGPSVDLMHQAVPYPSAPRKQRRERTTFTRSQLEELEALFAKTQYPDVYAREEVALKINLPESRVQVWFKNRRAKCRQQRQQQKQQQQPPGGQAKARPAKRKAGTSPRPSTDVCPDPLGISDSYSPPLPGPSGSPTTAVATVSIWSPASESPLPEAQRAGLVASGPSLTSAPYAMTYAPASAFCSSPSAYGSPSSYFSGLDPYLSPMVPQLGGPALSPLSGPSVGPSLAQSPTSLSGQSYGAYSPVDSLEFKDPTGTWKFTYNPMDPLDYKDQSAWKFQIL
Chain of ETV6 (P41212 whole entry): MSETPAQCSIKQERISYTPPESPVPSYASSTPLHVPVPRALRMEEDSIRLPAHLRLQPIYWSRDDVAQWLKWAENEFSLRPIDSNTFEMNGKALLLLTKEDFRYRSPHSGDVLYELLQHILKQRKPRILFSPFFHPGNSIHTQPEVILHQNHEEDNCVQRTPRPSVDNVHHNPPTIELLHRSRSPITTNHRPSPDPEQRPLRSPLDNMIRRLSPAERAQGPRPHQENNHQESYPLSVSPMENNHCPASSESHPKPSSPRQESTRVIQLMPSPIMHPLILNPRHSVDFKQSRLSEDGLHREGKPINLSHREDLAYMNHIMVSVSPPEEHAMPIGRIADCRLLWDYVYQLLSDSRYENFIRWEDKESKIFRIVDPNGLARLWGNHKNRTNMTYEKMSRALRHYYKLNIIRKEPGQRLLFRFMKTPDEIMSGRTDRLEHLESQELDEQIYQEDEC
Chain of ETV1 (P50549 whole entry): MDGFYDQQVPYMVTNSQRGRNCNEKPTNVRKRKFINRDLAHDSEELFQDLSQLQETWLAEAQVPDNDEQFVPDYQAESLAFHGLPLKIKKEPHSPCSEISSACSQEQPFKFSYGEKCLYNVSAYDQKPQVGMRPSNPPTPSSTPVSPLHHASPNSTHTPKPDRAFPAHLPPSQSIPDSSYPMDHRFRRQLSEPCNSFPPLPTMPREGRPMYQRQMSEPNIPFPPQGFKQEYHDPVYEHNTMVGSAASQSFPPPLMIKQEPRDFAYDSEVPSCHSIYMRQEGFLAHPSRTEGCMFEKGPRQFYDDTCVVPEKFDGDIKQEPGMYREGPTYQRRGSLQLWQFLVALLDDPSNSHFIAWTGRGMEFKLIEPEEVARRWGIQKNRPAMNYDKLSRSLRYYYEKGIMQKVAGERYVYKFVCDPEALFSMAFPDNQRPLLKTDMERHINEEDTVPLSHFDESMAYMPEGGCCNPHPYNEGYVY
Chain of HSF1 (Q00613 whole entry): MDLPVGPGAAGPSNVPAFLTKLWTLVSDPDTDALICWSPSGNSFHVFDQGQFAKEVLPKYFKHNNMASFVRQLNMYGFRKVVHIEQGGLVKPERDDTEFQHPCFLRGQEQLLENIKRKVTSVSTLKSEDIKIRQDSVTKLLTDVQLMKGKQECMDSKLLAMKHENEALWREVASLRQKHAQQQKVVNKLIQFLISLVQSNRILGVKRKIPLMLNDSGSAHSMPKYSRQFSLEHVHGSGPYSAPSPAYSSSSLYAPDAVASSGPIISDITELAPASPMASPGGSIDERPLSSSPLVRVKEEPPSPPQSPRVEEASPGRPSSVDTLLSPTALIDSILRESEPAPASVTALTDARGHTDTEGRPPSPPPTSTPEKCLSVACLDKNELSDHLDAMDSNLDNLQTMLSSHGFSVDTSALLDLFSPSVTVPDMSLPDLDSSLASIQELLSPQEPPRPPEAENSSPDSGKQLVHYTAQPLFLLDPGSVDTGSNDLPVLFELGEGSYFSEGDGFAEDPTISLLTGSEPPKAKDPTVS
Chain of ELF4 (Q99607 whole entry): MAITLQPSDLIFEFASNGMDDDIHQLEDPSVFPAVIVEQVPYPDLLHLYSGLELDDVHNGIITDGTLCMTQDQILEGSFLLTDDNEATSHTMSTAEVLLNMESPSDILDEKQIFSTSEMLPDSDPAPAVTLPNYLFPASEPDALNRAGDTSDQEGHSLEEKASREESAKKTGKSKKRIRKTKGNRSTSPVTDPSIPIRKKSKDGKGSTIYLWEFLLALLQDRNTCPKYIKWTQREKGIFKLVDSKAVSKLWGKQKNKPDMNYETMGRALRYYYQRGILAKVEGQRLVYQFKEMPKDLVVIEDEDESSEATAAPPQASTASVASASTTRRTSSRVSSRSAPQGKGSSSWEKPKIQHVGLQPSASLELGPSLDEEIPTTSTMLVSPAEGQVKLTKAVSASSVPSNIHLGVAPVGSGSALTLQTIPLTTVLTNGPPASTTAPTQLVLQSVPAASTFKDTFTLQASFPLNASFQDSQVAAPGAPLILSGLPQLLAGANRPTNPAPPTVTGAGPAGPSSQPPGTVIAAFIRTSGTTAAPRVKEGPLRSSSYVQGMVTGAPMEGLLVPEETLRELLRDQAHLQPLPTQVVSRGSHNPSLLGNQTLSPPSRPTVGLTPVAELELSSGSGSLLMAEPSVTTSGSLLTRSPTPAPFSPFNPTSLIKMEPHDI

For ACGATT, the binding signal [1] was 1.28 fold enrichment (6-mer frequency, TF over GST control), the binding signal [2] was 1.36 fold enrichment (6-mer frequency, TF over GST control) and the binding signal [3] was 1.69 fold enrichment (6-mer frequency, TF over GST control). The binding signal [4] was 1.39 fold enrichment (6-mer frequency, TF over GST control), the binding signal [5] was 1.39 fold enrichment (6-mer frequency, TF over GST control) and the binding signal [6] was 1.43 fold enrichment (6-mer frequency, TF over GST control). For the same sequence, the binding signal [7] was 1.24 fold enrichment (6-mer frequency, TF over GST control), the binding signal [8] was 1.31 fold enrichment (6-mer frequency, TF over GST control) and the binding signal [9] was 1.99 fold enrichment (6-mer frequency, TF over GST control). For the same sequence, the binding signal [10] was 1.31 fold enrichment (6-mer frequency, TF over GST control), the binding signal [11] was 1.4 fold enrichment (6-mer frequency, TF over GST control) and the binding signal [12] was 1.28 fold enrichment (6-mer frequency, TF over GST control). The binding signal [13] was 1.26 fold enrichment (6-mer frequency, TF over GST control), the binding signal [14] was 1.27 fold enrichment (6-mer frequency, TF over GST control) and the binding signal [15] was 1.28 fold enrichment (6-mer frequency, TF over GST control). The binding signal [16] was 1.24 fold enrichment (6-mer frequency, TF over GST control), the binding signal [17] was 1.32 fold enrichment (6-mer frequency, TF over GST control) and the binding signal [18] was 1.31 fold enrichment (6-mer frequency, TF over GST control).
